TIM10 inh – growth inhibitors of TIM10 yeast strain | S. cerevisiae TIM10 strain growth, BacTiter-Glo luminescence, 24 h | inhibition, % at 10 µM | hit rate 1.4% among 330,000 | AID 463195;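 active = inhibition of 40% or more at the single tested concentration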;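 note: wild-type TIM10 isogenic control strain grown at permissive 25 °C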
tim23-1 inh – inhibits growth of tim23-1 mutant yeast. hit rate 1.3% among 330,000. inhibition, % at 20 µM. S. cerevisiae tim23-1 growth, BacTiter-Glo luminescence, 24 h;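 active = growth inhibition of the mutant yeast at or above 50%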;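 note: temperature-sensitive mutant grown at 25 °C; plate controls were DMSO-treated mutant yeast for no effect and medium wells lacking yeast for full effect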
PfHsp90 yeast 2 – inhibits growth of yeast expressing Plasmodium falciparum Hsp90. inhibition, % at 9.4 µM. hit rate 0.32% among 310,000. S. cerevisiae expressing PfHsp90, BacTiter-Glo ATP, 48 h; yeast lacking PDR1 and PDR3 efflux regulators. AID 504621;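 active = every replicate shows inhibition above about 80%, whatever the replicate mean, limit read from the data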;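 note: 0% = DMSO neutral controls and 100% = 20 µM radicicol positive controls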
tim10-1 inh – inhibits growth of tim10-1 mutant yeast. hit rate 2.2% among 330,000. S. cerevisiae tim10-1 ts strain growth, BacTiter-Glo, 24 h. inhibition, % at 20 µM;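 active = inhibition of at least 40%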;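 note: mutant grown at 25 °C; 0% = DMSO wells with yeast and 100% = wells holding no yeast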
NALP3 yeast inh – blocks the NALP3 inflammasome reconstituted in yeast | Yeast reconstituted NLRP3/ASC/caspase-1, beta-gal luminescence, 24 h | inhibition, % at 10 µM | hit rate 0.39% among 330,000;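 active = inhibition of 50% or more; inactive = inhibition below 50%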;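 note: plate controls were induced DMSO wells for no effect and uninduced yeast grown without galactose for full effect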
tim10-1 confirm – confirmation of tim10-1 mutant yeast growth inhibitors. shares compounds with tim10-1 inh. S. cerevisiae tim10-1 ts strain growth, BacTiter-Glo, 24 h. inhibition, % at 20 µM. hit rate 56% among 7,400;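 active = inhibition of yeast growth at or above a set limit in either of two repeat tests at 20 µM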;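 note: tim10-1 mutant grown at permissive 25 °C to find synthetic lethal compounds; 0% = DMSO yeast wells and 100% = medium wells without yeast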
tim10 confirm – confirmation of TIM10 yeast growth inhibitors. shares compounds with TIM10 inh. S. cerevisiae tim10 strain growth, BacTiter-Glo luminescence, 24 h. inhibition, % at 10 µM. hit rate 63% among 4,600;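 active = inhibition of yeast growth at or above a set limit in either of two replicates at 10 µM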;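 note: this counterscreen used the strain with wild-type TIM10; 0% = yeast with DMSO and 100% = medium wells lacking yeast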
tim23-1 conf – confirmation of tim23-1 mutant yeast growth inhibitors; S. cerevisiae tim23-1 growth, BacTiter-Glo luminescence, 24 h; hit rate 83% among 4,400; shares compounds with tim23-1 inh; AID 463218; inhibition, % at 20 µM;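 active = inhibition above about 39% in either of two replicate wells at 20 µM, limit read from the data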;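 note: temperature-sensitive tim23-1 mutant grown at 25 °C; 0% = DMSO wells with yeast and 100% = medium wells without yeast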
* marks the source's active call; other numbers are inactive results. An excerpt weighted towards active compounds, which were near 3.7% of everything screened.

For Cc1ccc2nc(-c3cccc(N)c3)oc2c1 the results were TIM10 inh 6, tim23-1 inh 6, PfHsp90 yeast 2 -30, tim10-1 inh -8 and NALP3 yeast inh 11.
For CCOC(=O)C1=C(C)N=C2SC(C(=O)OC)=CC(=O)N2C1c1ccc(OC)cc1 (stereo unspecified) the results were TIM10 inh 71*, tim23-1 inh 75*, PfHsp90 yeast 2 -6, tim10-1 inh 69*, NALP3 yeast inh 33, tim10-1 confirm 78*, tim10 confirm 75* and tim23-1 conf 60*.
`N/C(Cc1ccc([N+](=O)[O-])cc1)=N\OC(=O)c1ccc2ccccc2c1` gave TIM10 inh 90*, tim23-1 inh 81*, PfHsp90 yeast 2 15, tim10-1 inh 54*, NALP3 yeast inh 28, tim10-1 confirm 47*, tim10 confirm 89* and tim23-1 conf 92*.
For CCNC(=O)O/N=C(\C)c1sc(-c2ccc(Cl)cc2)nc1C the results were TIM10 inh 21, tim23-1 inh 57*, PfHsp90 yeast 2 -12, tim10-1 inh 60*, NALP3 yeast inh 18, tim10-1 confirm 54* and tim23-1 conf 64*.
CSC1=NSC2=NC(=O)/C(=C/c3coc4ccccc4c3=O)C(=N)N12 was read as PfHsp90 yeast 2 -20.
Screening N/C(=N\OC(=O)Nc1ccccc1)c1cccc(C(F)(F)F)c1 returned TIM10 inh 14, tim23-1 inh 64*, PfHsp90 yeast 2 -5, tim10-1 inh 54*, NALP3 yeast inh 7, tim10-1 confirm 41* and tim23-1 conf 49*.
C=CCOn1c(=O)c(-c2cccs2)[n+]([O-])c2ccccc21 was read as TIM10 inh 41*, tim23-1 inh 61*, tim10-1 inh 53*, NALP3 yeast inh -15, tim10-1 confirm 21, tim10 confirm 33* and tim23-1 conf 70*.
`CCCCNC(=O)c1cccc(S(=O)(=O)N2CC3(C)CC2CC(C)(C)C3)c1` (stereo unspecified) gave TIM10 inh 29, tim23-1 inh 59*, PfHsp90 yeast 2 5, tim10-1 inh 50*, NALP3 yeast inh 13, tim10-1 confirm 48* and tim23-1 conf 54*.
For O=C(O)CCCC1(C(=O)O)CCCC1 the results were PfHsp90 yeast 2 4.
`O=C1Nc2ccccc2/C1=C\C(=O)c1ccccc1` gave TIM10 inh 82*, tim23-1 inh 88*, PfHsp90 yeast 2 1, tim10-1 inh 52*, NALP3 yeast inh 28, tim10-1 confirm 52*, tim10 confirm 93* and tim23-1 conf -43.
`COc1ccc(C(=O)NNC(=O)c2ccccn2)cc1` gave TIM10 inh 33, tim23-1 inh 51*, PfHsp90 yeast 2 42, tim10-1 inh 52*, NALP3 yeast inh -1, tim10-1 confirm 40* and tim23-1 conf 42*.
`O=[N+]([O-])c1ccc(NC(=S)NCCc2ccccc2)cc1` gave TIM10 inh 59*, tim23-1 inh 52*, PfHsp90 yeast 2 -6, tim10-1 inh 67*, NALP3 yeast inh 35, tim10-1 confirm 57*, tim10 confirm 52* and tim23-1 conf 69*.
`FC(F)(F)c1cccc(Oc2nc(-c3ccccc3)nnc2C(F)(F)F)c1` gave TIM10 inh 46*, tim23-1 inh 55*, tim10-1 inh 54*, NALP3 yeast inh 8, tim10-1 confirm 48*, tim10 confirm 38* and tim23-1 conf 46*.
Screening Cc1ccc(OCc2cc(C(=O)NCc3ccc(OC(F)(F)F)cc3)no2)cn1 returned TIM10 inh -14, tim23-1 inh 12, PfHsp90 yeast 2 6, tim10-1 inh 2 and NALP3 yeast inh 7.
`O=C(Nc1ccc(C(F)(F)F)cc1)c1ccccc1` gave TIM10 inh 11, tim23-1 inh -1, PfHsp90 yeast 2 8, tim10-1 inh 4 and NALP3 yeast inh 23.
`NC(=S)NC1CC2C=CC1C2` (stereo unspecified) gave TIM10 inh 13, tim23-1 inh 13, PfHsp90 yeast 2 13, tim10-1 inh 6 and NALP3 yeast inh 8.
Screening CCn1c(C)nc2cc(-c3nc4n(n3)Cc3ccccc3-4)ccc21 returned TIM10 inh 54*, tim23-1 inh 65*, PfHsp90 yeast 2 55, tim10-1 inh 60*, NALP3 yeast inh 10, tim10-1 confirm 51*, tim10 confirm 49* and tim23-1 conf 68*.
O=c1oc2ccccc2c(Nc2ccccc2O)c1[N+](=O)[O-] was read as TIM10 inh 9, tim23-1 inh -13, PfHsp90 yeast 2 -7, tim10-1 inh 11 and NALP3 yeast inh 20.
`CCCCNC(=S)NC(=O)c1ccc(Cl)cc1Cl` gave TIM10 inh 38, tim23-1 inh 54*, tim10-1 inh 49*, NALP3 yeast inh 6, tim10-1 confirm 37* and tim23-1 conf 53*.
O=C(c1ccc(CS(=O)Cc2ccc(Cl)cc2)o1)N1CCN(c2ccccc2F)CC1 (stereo unspecified) was read as TIM10 inh 14, tim23-1 inh 23, PfHsp90 yeast 2 0, tim10-1 inh 10 and NALP3 yeast inh 10.
COc1cccc(C(=O)O/N=C(\N)Cc2ccc(Cl)cc2)c1 was read as TIM10 inh 85*, tim23-1 inh 58*, PfHsp90 yeast 2 -15, tim10-1 inh 53*, NALP3 yeast inh 17, tim10-1 confirm 30, tim10 confirm -2 and tim23-1 conf 43*.
Screening CCCCN1/C(=C/c2cccc[n+]2C)Sc2cc(NC(C)=O)ccc21 returned TIM10 inh 3, tim23-1 inh 11, PfHsp90 yeast 2 7, tim10-1 inh 2 and NALP3 yeast inh 10.
Screening CN(C)S(=O)(=O)c1cccc(NC(=O)C2CCN(S(=O)(=O)c3cccs3)CC2)c1 returned TIM10 inh -8, tim23-1 inh 6, tim10-1 inh -4 and NALP3 yeast inh -11.
Screening O=C(O)c1cccc(NC(=O)c2ccccc2)c1 returned PfHsp90 yeast 2 0.
